Records with an inconclusive call do not appear. The source made the active and inactive calls. Calls come from the whole dose curve; as a rule, active = well fitted inhibition curve with a large enough effect; inconclusive = small, poorly fitted or top-dose-only effect; inactive = no such curve, though single readings can be large or run the other way.
experiment: qHTS for Inhibitors of the Aldehyde Dehydrogenase Family (ALDH1A2, ALDH1A3, ALDH2, ALDH3A1) (AID 2061307); details: ALDH inhibition qHTS; series mostly up to 50.3 µM; activity change, negative = inhibition: at the top concentration; note: nearly all actives have a fitted effect of over 50% in size; for Potency: test system not described further here
% is set by controls: 0 for no effect and ±100 for the full control effect; potency is the fitted concentration of half-maximal effect.

Activity change, negative = inhibition, inactive:
O=C(NCc1ccccn1)c1ccc2nnc(-c3ccc(OC(F)(F)F)cc3)n2c1 -20.7% [at 34.4 µM]
CC(NC(=O)c1c(O)nc2ccccn2c1=O)c1ccccc1 (configuration not stated) 0% [at 34.4 µM]
CS(=O)Cc1cccc(C(=O)Nc2cccc3cccnc23)c1 (configuration not stated) -12% [at 34.4 µM]
CCOc1ccc(-c2nc3scc(-c4ccc(OC)cc4)c3c(=O)[nH]2)cc1OC -18.5% [at 34.4 µM]
CC(=O)c1cc2c(cc1NC(=O)c1cnn(-c3ccc(F)cc3F)c1)OCO2 -13.3% [at 34.4 µM]
COC(=O)CC(=O)Nc1ccccc1C(=O)O -6.46%
NC(=O)c1ccc(NC(=O)c2cnn(-c3ccccc3)n2)cc1 -44.7% [at 34.4 µM]
CN1c2cc(C(=O)Nc3ccc(N4CCOCC4)cc3)ccc2C(=O)N2CCCCC21 (configuration not stated) 1.23% [at 34.4 µM]
CC(C)(C)OC(=O)NC1CCN(c2nc(Br)cs2)CC1 -8.32%
Cn1cc2c(=O)n(-c3ccccc3)c(SCc3cccc(F)c3)nc2n1 -0.291% [at 34.4 µM]
O=C(Nc1cccc(-c2ccc(N3CCOCC3)nn2)c1)Nc1ccccc1C(F)(F)F -15.6% [at 34.4 µM]
O=C(Nc1ncc(Cc2ccccc2F)s1)c1ccn(-c2ccccc2)n1 -26.3%
NS(=O)(=O)c1ccc(Cc2cn(-c3nc(C(=O)O)cs3)c3cc(C(=O)N4CCOCC4)ccc23)cc1 -3.7%

Potency, active:
CCOc1ccc(NC(=O)c2ccc(NC(=O)CN3C(=O)N(C)C4(CCCCC4)C3=O)cc2)cc1 7.08 µM
COc1cc(O)c(C(CC(=O)N2CC(C)CC(C)C2)c2ccccc2Cl)c(OC)c1 (configuration not stated) 1 µM
COc1cc(O)c(C(CC(=O)N2CC(C)CC(C)C2)c2cccc(NS(C)(=O)=O)c2)c(OC)c1 (configuration not stated) 3.66 µM
O=C(NCc1ccccc1Cl)c1csc(N2CCN(c3ccc(F)cc3)CC2)n1 2.51 µM
